# esBAF inh: blocks esBAF chromatin remodeling in mouse ES cells; Bmi1-luciferase knock-in reporter, 24 h; 100% = twice the neutral-well signal; reporter increase, % at 12.5 µM; 350,000 tested, 2% active; AID 602393; in the data active = activation above about 40%; inconclusive = no clear call, values can overlap the other calls;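 note: 0% = median of the plate's neutral control wells and 100% = double that signal; a rise in the Bmi1 reporter signal indicates esBAF inhibition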
# Vif imaging: blocks HIV Vif function; AID 602346; inhibition, % at 7.49 µM; HEK293T cells, Vif self-association by quenched fluorescence, imaging, 24 h; 340,000 tested, 0.35% active; in the data active = inhibition above about 50%, passing the limit was not always enough; inconclusive = no clear call, values can overlap the other calls; inactive = below about 31%
# NR3A LBD binder: modulates the human NR3A ligand-binding domain. NR3A LBD differential scanning fluorimetry, Tm shift; 0% = protein alone, 100% = glycine-bound protein. Tm shift relative to glycine control, % at 25 µM. 340,000 tested, 2.5% active. AID 1259313;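 active = melting temperature shift of at least 10% of the positive control shift, at one fixed dose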
# SKN-1 block: blocks SKN-1 activity in C. elegans. C. elegans VP596 Pgst-4::GFP/RFP ratio, acrylamide-induced, 24 h. inhibition, % at 21.8 µM. 360,000 tested, 0.49% active. AID 624304;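 active = interference check ratio from 0.5 to 1.5 plus GFP to RFP signal ratio inhibition reaching or exceeding a fixed threshold, cut at about 30% in these data, passing the limit was not always enough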
# NadD inh: NadD (S. aureus) enzyme inhibition; purified NadD enzyme, colorimetric absorbance read-out; inhibition, % at 20 µM; 360,000 tested, 0.78% active; in the data active = inhibition above about 26%
# SMARCA2 act: SMARCA2 function activation, primary screen | MG213 cells, MMTV-luciferase reporter, dexamethasone, overnight | activation, % at 9.1 µM | 370,000 tested, 1% active | AID 652017; in the data active = activation above about 7.8%;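 note: 0% = vehicle wells and 100% = reference activator wells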
# * = called active by the depositor; ? = inconclusive; . = no result shown; ! = not confirmed by another sample. This is a sample that favours compounds with a hit; in the whole collection about 5.2% have one here.
SMILES,esBAF inh,Vif imaging,NR3A LBD binder,SKN-1 block,NadD inh,SMARCA2 act
COc1ccc(C2Nc3ccccc3C(=O)N2Cc2ccccc2)cc1COc1ccccn1 (stereo not given),-1.1,3.1,0.3,1.2,4.0,-3.2
O=C(/C=C/c1ccc(O)cc1)c1ccccc1,58.8*,3.8,6.8,1.5,-6.0,5.5
Cc1nn(-c2ccccc2)c(C)c1C(=O)OCC(=O)Nc1ccccc1C(F)(F)F,46.0*,9.4,0.1,-8.7,-3.5,1.5
Cc1ccc(-c2noc(-c3ccccc3F)n2)cc1,-15.5,17.0,-0.7,22.6,-4.2,2.7
O=C(C[n+]1cccc(Br)c1)c1ccc(-c2ccccc2)cc1,44.4*,-0.2,0.0,-1.0,-5.4,1.8
CCCN1C[C@H](C)[C@@H](OC)CN(C)C(=O)c2cc(NS(C)(=O)=O)ccc2OC[C@H]1C,2.6,.,.,.,.,.
COc1cc(/C=C/C(=O)NC(=O)c2ccccc2O)ccc1OC(C)=O,53.9*,-0.8,-6.3,-8.7,-1.4,5.5
CCOc1cccc(-c2cc(C(=O)N/N=C/c3ccc(OC)c(CN4CCOCC4)c3)c3ccccc3n2)c1,.,-2.9,-6.1,-0.9,-8.2,-0.9
O=C(/C=C\c1ccccc1[N+](=O)[O-])Nc1ccccc1,.,12.3,14.1*,11.1,-10.7,2.2
O=C(CCc1nnc(CCCc2ccccc2)o1)NCCc1ccccc1,.,6.8,-0.1,-1.6,3.0,1.3
COc1ccc(C(=O)N2CCN(Cc3cn[nH]c3-c3ccc(OC)cc3F)CC2)cc1,-1.4,-2.9,47.5*,11.8,-4.8,-3.7
O=C(Nc1nnc(Cc2ccccc2F)s1)c1ccccc1Cl,1.8,-7.0,0.1,0.8,-3.5,1.5
Cc1nn(C)cc1NC(=O)C[C@H]1CC[C@H]2[C@H](COc3ccc(NC(=O)C(C)C)cc3C(=O)N2C)O1,2.6,.,.,.,.,.
COc1cc(OC)cc(C(=O)N(CN2CCCC2=O)c2ccccc2OC)c1,-2.4,53.6*,0.6,2.3,-1.7,-2.5
CC1(C)CC(=O)C=C(c2ccc(-c3ccccc3)cc2)C1,73.6*,-12.3,-1.0,-18.6,-1.9,5.6
CC(C)(O)C#Cc1ccc(C(=O)Nc2ccc3c(c2)OCO3)s1,62.9*,-8.2,-11.3,-5.5,-6.0,2.6
C[C@H](CO)N1C[C@H](C)[C@@H](CN(C)S(=O)(=O)c2cn(C)cn2)Oc2c(NC(=O)Nc3ccc4c(c3)OCO4)cccc2C1=O,50.4*!,-9.5,-2.3,4.2,-1.5,0.8
COCC(=O)Nc1ccc2c(c1)OC[C@@H](C)N(Cc1cccc(F)c1)C[C@H](C)[C@@H](OC)CN(C)C2=O,-1.3,.,.,.,.,.
CCCOc1ccc(/C=N/Nc2ccccc2[N+](=O)[O-])c(O)c1,.,7.9,-2.4,11.1,3.8,0.2
O=C(NCc1cccnc1)c1ccc(COc2ccccc2Br)cc1,.,1.6,0.5,12.9,2.1,-2.4
c1ccc2nc(-c3ccc(-n4ccnc4)cc3)ccc2c1,13.8,4.2,-31.4,66.3*,0.2,-0.6
Cc1ccc(NC(=S)NNC(=S)Nc2cccc(C(F)(F)F)c2)cc1,.,3.2,33.9*,15.4,23.0,-1.2
O=C(Nc1ccc(Cl)cc1)NC1CCCCC1,.,0.8,0.7,8.4,-2.4,2.1
C[C@@H]1CN([C@@H](C)CO)C(=O)c2cccc(NS(=O)(=O)c3cn(C)cn3)c2O[C@@H]1CN(C)S(=O)(=O)c1ccc(Cl)cc1,0.8,.,.,.,.,.
C[C@@H]1CN([C@@H](C)CO)S(=O)(=O)c2ccc(C#Cc3cccnc3)cc2O[C@H]1CN(C)CC1CCCC1,-0.3,.,.,.,.,.
SMILES,esBAF inh,Vif imaging,NR3A LBD binder,SKN-1 block,NadD inh,SMARCA2 act
COc1ccc(NC(=S)Nc2ccccn2)c(OC)c1,69.1*,10.6,3.5,-0.5,0.9,-2.6
COc1ccccc1NC(=O)Nc1nnc(C(C)c2ccccc2)s1 (stereo not given),53.0*,-2.8,-2.3,-19.3,4.4,1.1
CC(C)NC(=O)N(C)C[C@@H]1Oc2ccc(NC(=O)c3ccncc3)cc2CC(=O)N([C@H](C)CO)C[C@H]1C,3.2,.,.,.,.,.
O=c1cc(-c2ccccc2)nc2cc(-c3ccco3)[nH]n12,4.7,-3.5,10.3*,21.6,-2.3,-1.7
CN(C)CCN(C(=O)c1ccc(C(=O)c2ccccc2)cc1)c1nc2cc3c(cc2s1)OCO3,-0.2,12.1,11.1*,18.4,-2.5,5.6
O=C(O)c1ccc(-c2nc(-c3cccc(C(F)(F)F)c3)cs2)cc1,.,59.1*,4.3,-5.5,3.8,1.0
